One may read the AC50 as the midpoint of the concentration-response curve, whichever way the signal moves.

These results are taken from PubChem BioAssay (EPA / NIEHS).

Experiment [1] addresses Myc proto-oncogene protein (Homo sapiens) (UniProt P01106). The experiment is described as follows: ATG_Myc_CIS: Attagene CIS-FACTORIAL HepG2 Assay for human Myelocytomatosis (Myc) Proto-Oncogene Transcription Factor (AID 2282990). The settings on record: HepG2, Attagene cis-reporter transcription factor activity; actives raise or lower the signal. The essentials: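 Multiplexed cis-reporter transcription in HepG2 cells after 24 h chemical treatment. Reporter mRNA measured by RT-PCR and capillary electrophoresis fluorescence; activity fitted bidirectionally against DMSO control.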

Experiment [2] in a line: ATG_NF_kB_CIS: Attagene CIS-FACTORIAL HepG2 Assay for human Nuclear Factor Kappa B (NF-kB) (AID 2282991). The settings on record: HepG2 Attagene cis-factorial NF-kB reporter mRNA; actives raise or lower the signal. In outline: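 Multiplexed cis-reporter assay in transiently transfected HepG2. 24 h treatment; RNA isolated, RT-PCR, labelled fragments resolved by CE. DMSO baseline.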

Experiment [3] can be described thus: ATG_NRF2_ARE_CIS: Attagene CIS-FACTORIAL HepG2 Assay for human Nuclear Factor Erythroid 2 Related Factor 2 (NFR2) response to Antioxidant Response Elements (ARE) (AID 2282992). The note with it: HepG2 Attagene ARE/NRF2 reporter, transcription factor activity; actives raise or lower the signal. The essentials:
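Endogenous transcription factor activity in human liver HepG2 cells is tracked via a cis-element-driven reporter within a multiplexed set. mRNA induction is read by RT-PCR and capillary electrophoresis after 24 h, with DMSO as baseline.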

Experiment [4] can be described thus: ATG_Oct_MLP_CIS: Attagene CIS-FACTORIAL HepG2 Assay for human Octamer-Binding Transcription Factor (Oct) (AID 2282993). The note with it: HepG2 Attagene cis-factorial Oct reporter, mRNA; actives raise or lower the signal. The essentials: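 Read-out: reporter mRNA via RT-PCR plus capillary electrophoresis of 6-FAM-labelled fragments. Transiently transfected HepG2, 24 h exposure, endogenous TF activity on cis elements. Gain or loss of signal fitted relative to DMSO.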

Experiment [5] concerns the target Cellular tumor antigen p53 (Homo sapiens) (UniProt P04637). The experiment is described as follows: ATG_p53_CIS: Attagene CIS-FACTORIAL HepG2 Assay for human p53 Transcription Factor (AID 2282994). The note with it: HepG2 p53 cis-element reporter, Attagene mRNA; actives raise or lower the signal. The essentials:
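Steps: transfect HepG2 with multiplexed cis reporter constructs; dose chemicals 24 h; extract RNA, reverse-transcribe, PCR-amplify reporter sequences; FAM-label, HpaI-digest, resolve fragments by CE. Activity fitted both directions relative to DMSO.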

A short description of experiment [6]: BSK_3C_TissueFactor: BioMAP Diversity Plus: 3C Assay for Tissue Factor Biomarker Activity (AID 2282997). The note with it: BioMAP 3C HUVEC, tissue factor biomarker readout; actives raise or lower the signal. In outline: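 Tissue factor on primary human umbilical vein endothelium was read by ELISA 24 h after dosing, gain or loss relative to DMSO. Cytotoxicity ran alongside via SRB (0.1%, TCA-fixed, 560 nm).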

A short description of experiment [7]: BSK_3C_uPAR: BioMAP Diversity Plus: 3C Assay for Urokinase-type plasminogen activator receptor (uPAR) Biomarker Activity (AID 2282998). The note with it: BioMAP 3C HUVEC, uPAR biomarker ELISA; actives raise or lower the signal. In outline:
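HUVEC primary cells; 24 h post-dose; uPAR by ELISA; gain or loss of signal fitted bidirectionally vs DMSO baseline.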

Experiment [8] is described as follows: BSK_3C_VCAM1: BioMAP Diversity Plus: 3C Assay for Vascular cell adhesion molecule 1 (VCAM1) Biomarker Activity (AID 2282999). The settings on record: BioMAP 3C HUVEC, VCAM1 ELISA, cytokine-stimulated; actives raise or lower the signal. In outline:
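Vascular primary endothelium (human umbilical vein) was exposed to chemicals and assayed 24 h later. VCAM-1 levels came from ELISA, with DMSO serving as baseline for bidirectional fitting.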
In general terms: An ELISA detects its analyte on a solid surface through an enzyme-linked reagent.

Experiment [9] in a line: BSK_4H_Eotaxin3: BioMAP Diversity Plus: 4H Assay for Eotaxin 3 Biomarker Activity (AID 2283000).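 As to outcome: CCL26 protein level quantified by ELISA in parallel with SRB cytotoxicity check.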 The settings on record: primary human endothelial cells (HUVEC); actives raise or lower the signal. In outline: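 Human umbilical vein endothelial cells (BSK_4H system) dosed with test chemical; Eotaxin-3 (CCL26) measured by ELISA 24 h after dosing. Bidirectional curve fitting relative to DMSO negative control as baseline.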

The target in experiment [10] is human Peroxisome Proliferator-activated Receptor alpha (PPARa), PPARA (gene 5465) (UniProt Q07869). In words: ATG_PPARa_TRANS: Attagene TRANS-FACTORIAL HepG2 Assay for human Peroxisome Proliferator-activated Receptor alpha (PPARa) (AID 2283001; active = hit-call score of the fitted dose curve at least 0.9, where 1 is the maximum;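 as to AC50: potency for gain of reporter signal over DMSO so agonist or activator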). In outline: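 Exposure: 24 h, transiently transfected HepG2 cells. Endpoint: GAL4-UAS reporter mRNA, RT-PCR with capillary electrophoresis fluorescence. Baseline: DMSO; increases fitted.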

Experiment [11] concerns the target human Peroxisome Proliferator-activated Receptor delta (PPARd), PPARD (gene 5467) (UniProt Q03181). The experiment is described as follows: ATG_PPARd_TRANS: Attagene TRANS-FACTORIAL HepG2 Assay for human Peroxisome Proliferator-activated Receptor delta (PPARd) (AID 2283002; active = hit-call score of the fitted dose curve at least 0.9, where 1 is the maximum). The essentials:
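Multiplexed trans-activation format: HepG2 liver cells expressing exogenous NR-Gal4 chimeras and GAL4-UAS reporters were exposed for 24 h. Reporter mRNA was detected by RT-PCR with capillary electrophoresis fluorescence; activity fitted as gain of signal relative to DMSO.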

Read-out in experiment [12]: Intercellular Adhesion Molecule 1 (ICAM1), ICAM1 (gene 3383)
The experiment is described as follows: BSK_3C_ICAM1: BioMAP Diversity Plus: 3C Assay for Intercellular Adhesion Molecule 1 (ICAM1) Biomarker Activity (AID 2283003). The settings on record: primary human endothelial cells (HUVEC); actives raise or lower the signal. In outline: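 ELISA read-out of ICAM-1; HUVEC (primary human), 3C system, 24 h post-dosing; bidirectional fit vs DMSO baseline.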

Experiment [13] in a line: BSK_3C_Proliferation: Cell Proliferation Assessment in the BioMAP Diversity Plus: 3C Assay (AID 2283006).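 As to AC50: potency may reflect either rise or fall in cell number versus DMSO.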 The note with it: primary human endothelial cells (HUVEC). The essentials:
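HUVEC, sub-confluent; 48 h chemical exposure; 10% TCA fix, 0.1% SRB stain, A560 total protein. Gain or loss of signal fitted both directions vs DMSO control.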

Experiment [14] concerns the target Peroxisome proliferator-activated receptor gamma (Homo sapiens) (UniProt P37231). In words: ATG_PPARg_TRANS: Attagene TRANS-FACTORIAL HepG2 Assay for human Peroxisome Proliferator-activated Receptor-gamma (PPARg) (AID 2283007; active = hit-call score of the fitted dose curve at least 0.9, where 1 is the maximum). The essentials: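 Human hepatoma HepG2, transient MRTU transfection, 24 h treatment. mRNA reporter signal by RT-PCR plus capillary electrophoresis, fluorescence detection; fitted for increase over DMSO negative control.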

The target in experiment [15] is Nuclear receptor subfamily 1 group I member 2 (Homo sapiens) (UniProt O75469). The experiment is described as follows: ATG_PXR_TRANS: Attagene TRANS-FACTORIAL HepG2 Assay for human Pregnane X Receptor (PXR) (AID 2283008; active = hit-call score of the fitted dose curve at least 0.9, where 1 is the maximum). The essentials: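 HepG2 transfected (FuGene 6) with GAL4-UAS reporter units + PXR-Gal4 chimera; dosed 24 h. Total RNA → oligo(dT) RT → PCR → 6-FAM primer extension → HpaI cut → CE. Gain-of-signal vs DMSO.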

Experiment [16] in a line: ATG_NFI_CIS: Attagene CIS-FACTORIAL HepG2 Assay for human Nuclear Factor I (NFI) (AID 2282989). The note with it: HepG2 cis-regulatory reporter, NFI response element transcription; actives raise or lower the signal. The essentials:
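Read-out: reporter mRNA via RT-PCR plus capillary electrophoresis with fluorescence detection. Transiently transfected HepG2 (endogenous TF activity on cis promoters), 24 h compound exposure; gain or loss of signal fitted against DMSO.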

The target of experiment [17] is human Retinoic Acid Receptor beta (RARb), RARB (gene 5915) (UniProt P10826). The experiment is described as follows: ATG_RARb_TRANS: Attagene TRANS-FACTORIAL HepG2 Assay for human Retinoic Acid Receptor beta (AID 2283004; active = hit-call score of the fitted dose curve at least 0.9, where 1 is the maximum). The essentials:
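Induction of reporter mRNA from a chimeric RARb-Gal4 construct was measured by RT-PCR, FAM labelling, HpaI digestion and capillary electrophoresis. Measurements followed 24 h compound treatment of transiently transfected human HepG2 liver cells, with DMSO as baseline.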

Experiment [18] deals with human RAR-related Orphan Receptor beta (RORb), RORB (gene 6096) (UniProt Q92753). In words: ATG_RORb_TRANS: Attagene TRANS-FACTORIAL HepG2 Assay for human RAR-related Orphan Receptor beta (RORb) (AID 2283010; active = hit-call score of the fitted dose curve at least 0.9, where 1 is the maximum). The essentials: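 HepG2, transient MRTU transfection (GAL4-UAS reporters, exogenous NR-Gal4 chimeras); 24 h compound exposure; total RNA → RT-PCR → 6-FAM primer extension → HpaI digest → CE fluorescence. Positive direction vs DMSO baseline.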

Each structure is given as a SMILES string. Inconclusive results are not listed. The source made the active and inactive calls. The calls were made as follows, unless noted: active = hit-call score of the fitted dose curve at least 0.9, where 1 is the maximum; inactive = score below 0.9.

Sequence of Nuclear receptor subfamily 1 group I member 2 (Homo sapiens) (O75469 whole entry, looked up, the tested form may be a part): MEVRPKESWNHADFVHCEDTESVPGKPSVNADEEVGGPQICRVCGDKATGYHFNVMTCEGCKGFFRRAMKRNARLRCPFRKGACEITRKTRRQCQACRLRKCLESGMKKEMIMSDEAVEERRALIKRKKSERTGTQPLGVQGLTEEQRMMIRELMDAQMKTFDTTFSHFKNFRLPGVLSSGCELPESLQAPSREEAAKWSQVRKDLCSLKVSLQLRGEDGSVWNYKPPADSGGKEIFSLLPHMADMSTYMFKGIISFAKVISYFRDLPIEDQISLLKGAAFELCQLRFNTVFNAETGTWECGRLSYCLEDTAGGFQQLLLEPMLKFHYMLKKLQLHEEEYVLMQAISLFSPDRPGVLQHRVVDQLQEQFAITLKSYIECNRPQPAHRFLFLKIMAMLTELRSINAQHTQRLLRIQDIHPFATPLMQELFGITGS
Sequence of human Peroxisome Proliferator-activated Receptor alpha (PPARa), PPARA (gene 5465) (Q07869 whole entry, looked up, the tested form may be a part): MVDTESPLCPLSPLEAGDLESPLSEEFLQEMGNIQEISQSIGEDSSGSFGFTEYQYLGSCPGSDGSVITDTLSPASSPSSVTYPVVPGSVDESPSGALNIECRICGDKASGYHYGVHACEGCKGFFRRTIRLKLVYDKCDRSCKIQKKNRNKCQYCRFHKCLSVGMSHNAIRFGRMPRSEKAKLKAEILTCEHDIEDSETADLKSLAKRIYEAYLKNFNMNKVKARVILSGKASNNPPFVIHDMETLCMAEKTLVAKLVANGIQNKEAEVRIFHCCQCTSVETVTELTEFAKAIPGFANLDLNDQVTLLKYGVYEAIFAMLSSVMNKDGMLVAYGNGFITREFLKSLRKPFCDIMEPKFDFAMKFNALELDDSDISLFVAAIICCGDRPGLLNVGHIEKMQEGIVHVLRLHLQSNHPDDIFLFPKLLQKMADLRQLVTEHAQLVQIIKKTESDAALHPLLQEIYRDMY
Sequence of Peroxisome proliferator-activated receptor gamma (Homo sapiens) (P37231 whole entry, looked up): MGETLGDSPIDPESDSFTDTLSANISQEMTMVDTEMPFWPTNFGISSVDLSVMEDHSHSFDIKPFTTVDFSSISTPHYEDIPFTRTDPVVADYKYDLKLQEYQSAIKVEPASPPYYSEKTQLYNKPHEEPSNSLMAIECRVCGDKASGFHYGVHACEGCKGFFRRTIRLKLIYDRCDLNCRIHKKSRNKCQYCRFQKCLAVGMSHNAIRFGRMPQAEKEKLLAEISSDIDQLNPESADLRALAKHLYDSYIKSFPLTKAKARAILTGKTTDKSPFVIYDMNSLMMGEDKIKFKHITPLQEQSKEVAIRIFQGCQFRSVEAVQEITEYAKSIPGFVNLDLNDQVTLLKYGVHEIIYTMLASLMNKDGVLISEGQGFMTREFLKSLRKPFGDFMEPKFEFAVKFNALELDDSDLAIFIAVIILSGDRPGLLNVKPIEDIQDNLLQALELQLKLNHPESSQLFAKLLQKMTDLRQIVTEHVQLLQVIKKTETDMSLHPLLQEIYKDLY
Sequence of Cellular tumor antigen p53 (Homo sapiens) (P04637 whole entry, looked up, the tested form may be a part): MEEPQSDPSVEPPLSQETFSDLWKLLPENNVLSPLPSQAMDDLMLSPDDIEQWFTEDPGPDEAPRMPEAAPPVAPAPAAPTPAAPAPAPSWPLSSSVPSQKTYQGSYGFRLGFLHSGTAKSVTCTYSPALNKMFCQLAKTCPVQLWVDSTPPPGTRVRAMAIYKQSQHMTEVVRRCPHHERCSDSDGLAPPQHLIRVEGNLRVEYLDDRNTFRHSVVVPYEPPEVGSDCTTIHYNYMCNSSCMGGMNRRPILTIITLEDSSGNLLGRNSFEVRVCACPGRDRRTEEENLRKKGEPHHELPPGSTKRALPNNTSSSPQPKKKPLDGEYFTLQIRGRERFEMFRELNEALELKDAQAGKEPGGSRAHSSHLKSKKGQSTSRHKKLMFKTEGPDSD
Sequence of human Peroxisome Proliferator-activated Receptor delta (PPARd), PPARD (gene 5467) (Q03181 whole entry, looked up, the tested form may be a part): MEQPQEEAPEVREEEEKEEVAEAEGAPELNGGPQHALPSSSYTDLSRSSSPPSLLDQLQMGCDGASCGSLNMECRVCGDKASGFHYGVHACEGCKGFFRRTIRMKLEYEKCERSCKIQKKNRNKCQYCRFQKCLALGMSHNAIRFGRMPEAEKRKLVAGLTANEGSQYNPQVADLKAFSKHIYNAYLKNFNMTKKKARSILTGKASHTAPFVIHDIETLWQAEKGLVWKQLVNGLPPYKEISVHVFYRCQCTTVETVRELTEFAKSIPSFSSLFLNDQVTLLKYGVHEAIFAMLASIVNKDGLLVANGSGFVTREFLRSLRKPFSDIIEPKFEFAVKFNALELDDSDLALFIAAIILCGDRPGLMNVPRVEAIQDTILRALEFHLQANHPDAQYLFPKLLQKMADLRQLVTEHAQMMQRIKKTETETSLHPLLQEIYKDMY
Sequence of Myc proto-oncogene protein (Homo sapiens) (P01106 whole entry, looked up): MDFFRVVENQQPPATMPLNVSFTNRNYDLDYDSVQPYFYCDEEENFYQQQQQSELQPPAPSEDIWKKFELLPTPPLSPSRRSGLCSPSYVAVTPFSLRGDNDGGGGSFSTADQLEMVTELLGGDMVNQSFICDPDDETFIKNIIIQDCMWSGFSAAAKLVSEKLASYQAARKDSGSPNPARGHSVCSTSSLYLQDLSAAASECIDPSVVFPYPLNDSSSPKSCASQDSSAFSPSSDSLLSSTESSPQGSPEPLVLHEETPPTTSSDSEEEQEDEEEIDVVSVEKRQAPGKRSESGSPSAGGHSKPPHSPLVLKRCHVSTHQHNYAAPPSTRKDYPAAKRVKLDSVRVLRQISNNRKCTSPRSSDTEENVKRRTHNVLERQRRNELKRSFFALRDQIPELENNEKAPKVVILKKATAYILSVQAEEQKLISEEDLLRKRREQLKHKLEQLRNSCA
Sequence of human RAR-related Orphan Receptor beta (RORb), RORB (gene 6096) (Q92753 whole entry, looked up, the tested form may be a part): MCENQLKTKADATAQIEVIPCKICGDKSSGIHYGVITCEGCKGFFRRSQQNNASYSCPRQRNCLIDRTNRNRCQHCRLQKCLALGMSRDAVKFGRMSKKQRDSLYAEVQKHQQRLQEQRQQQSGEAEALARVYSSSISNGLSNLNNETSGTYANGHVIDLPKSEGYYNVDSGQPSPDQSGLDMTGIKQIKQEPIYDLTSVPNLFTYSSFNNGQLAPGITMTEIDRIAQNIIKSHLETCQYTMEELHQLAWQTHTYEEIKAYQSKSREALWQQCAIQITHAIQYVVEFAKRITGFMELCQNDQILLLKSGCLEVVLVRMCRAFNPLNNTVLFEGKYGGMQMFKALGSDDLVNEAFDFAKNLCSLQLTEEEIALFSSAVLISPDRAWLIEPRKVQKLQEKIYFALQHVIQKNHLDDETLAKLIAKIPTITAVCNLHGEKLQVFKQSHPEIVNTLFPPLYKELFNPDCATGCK
Sequence of human Retinoic Acid Receptor beta (RARb), RARB (gene 5915) (P10826 whole entry, looked up, the tested form may be a part): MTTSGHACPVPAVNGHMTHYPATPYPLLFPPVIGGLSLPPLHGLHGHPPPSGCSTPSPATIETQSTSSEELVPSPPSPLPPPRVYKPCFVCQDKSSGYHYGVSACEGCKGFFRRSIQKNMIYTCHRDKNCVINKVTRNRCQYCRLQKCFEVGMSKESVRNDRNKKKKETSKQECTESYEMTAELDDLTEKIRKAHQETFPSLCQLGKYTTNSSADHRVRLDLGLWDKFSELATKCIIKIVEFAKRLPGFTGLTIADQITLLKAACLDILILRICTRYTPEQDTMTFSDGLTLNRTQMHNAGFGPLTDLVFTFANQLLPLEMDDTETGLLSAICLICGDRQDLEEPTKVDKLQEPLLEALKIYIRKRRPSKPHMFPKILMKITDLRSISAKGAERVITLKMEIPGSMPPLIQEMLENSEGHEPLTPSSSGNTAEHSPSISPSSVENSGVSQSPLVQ

Take `CCCCCC(=O)O`: the compound was classed as inactive in experiment [1], in experiment [2], in experiment [3], in experiment [4], in experiment [5] and in experiment [6]. Also, the outcome in experiment [7], in experiment [8], in experiment [9], in [10], in experiment [11] and in experiment [12] was inactive. For the same compound, the result in [13] was inactive.
Regarding `COc1cc(-c2nc(NC(=O)c3cc4cc(C)cc(C)c4n3CC(=O)O)sc2CCC2CCCCC2)c(OC)cc1Cl`, the compound was classed as inactive in experiment [1], in experiment [5], in experiment [10], in [14] and in [15]. Further, the AC50 in experiment [2] was 26.7 µM (active); in experiment [3], 3.45 µM (active); in experiment [4] it was 5.48 µM (active); in experiment [6], 2.98 µM (active); in [7], 2.92 µM (active); in experiment [8], 4.86 µM (active). Further, the AC50 in [9] is 3.77 µM (active); in experiment [12], 5.54 µM (active); in [13] it was 3.78 µM (active).
With `Cc1ccccc1Cl`, the compound was classed as inactive in [16], in [1], in [3], in experiment [4], in experiment [5] and in experiment [7]. The result in [8], in experiment [9], in experiment [11], in [12], in [13] and in [15] was inactive.
Consider `CC=Cc1ccc(O)c(OC)c1`, for which the outcome in experiment [16], in experiment [1], in experiment [4], in experiment [5], in experiment [7] and in experiment [8] was inactive. Besides, the result in experiment [9], in experiment [10], in experiment [12], in experiment [17], in experiment [13] and in experiment [15] was inactive. The AC50 in [3] is 16.2 µM (active); in [14] it was 61.5 µM (active).
In the case of `CCCCCCCCCCCC(=O)OC`, the result in experiment [1], in experiment [2], in [3], in experiment [4], in experiment [5] and in experiment [6] was inactive. The outcome in experiment [7], in [8], in experiment [9], in [10], in [11] and in experiment [12] was inactive. Also, the outcome in [14] and in experiment [15] was inactive. In addition, the half-maximal activity concentration (AC50) in experiment [13] was 20 µM (active).
Take `COc1ccc(S(=O)(=O)N2C(=O)[C@@](c3ccccc3OC)(N3C[C@H](O)C[C@H]3C(=O)N(C)C)c3cc(Cl)ccc32)c(OC)c1`: the outcome in [16], in [1], in experiment [3], in experiment [6], in experiment [9] and in experiment [11] was inactive. The result in [12] and in [14] was inactive. Further, the half-maximal activity concentration (AC50) is 38 µM (active) in [4]; 49.7 µM (active) in [5]; 20 µM (active) in [7]; 28.8 µM (active) in experiment [8]; 28.7 µM (active) in [13]; 38 nM (active) in experiment [15].
`CCCCOC(=O)CCCCCCCCC(=O)OCCCC`: the call in experiment [1], in experiment [2], in experiment [3], in experiment [4], in experiment [6] and in experiment [7] was inactive. The outcome in experiment [8], in experiment [9], in experiment [12], in [13], in experiment [14] and in experiment [15] was inactive. For the same compound, in experiment [18], the outcome was inactive. The AC50 is 156 µM (active) in [5] and 37 µM (active) in [10].
